Measured values from PubChem BioAssay AID1490 (National Center for Advancing Translational Sciences (NCATS), 2009).
The campaign covered roughly 310,000 compounds. About 11,000 (3.5%) were called active. Inconclusive results (about 4%) are left out. Calls follow the shape of the dose curve; as a rule, active = well fitted inhibition curve with a large enough effect; inconclusive = small, poorly fitted or top-dose-only effect, or another doubt; inactive = no such curve, though single readings can be large or run the other way. This excerpt belongs to a sample that is enriched for actives.
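Also: the enzyme is Sfp with the accession as filed and its product quenches rhodamine fluorescence.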
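For largest response in the series, negative = inhibition in this document: 0% = enzyme reaction without inhibitor and -100% = no enzyme wells.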
Potency is read from the fitted curve at half-maximal effect.

What follows are molecules tested against 4'-phosphopantetheinyl transferase ffp (Bacillus subtilis) (UniProt Q9F4F7) (assay: qHTS Assay for Inhibitors of Bacillus subtilis Sfp phosphopantetheinyl transferase (PPTase)). Conditions: Biochemical Sfp PPTase activity.
Procedure, shortened: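 Fluorescence-quenching assay with 15 nM Sfp, 5 uM rhodamine-CoA and 12.5 uM BHQ-2-labelled ybbR peptide in pH 7.6 Hepes/MgCl2 buffer. Enzyme was pre-incubated with compound for 15 min at room temperature. Rate was taken from the 30-min fluorescence change (525/598 nm).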
For `COC1=C/C(=C/c2c(N)n3nc(CC(=O)N4CCOCC4)sc3nc2=O)C=CC1=O`, the largest response in the series, negative = inhibition was -2.99% (inactive). `CCCCCCCC/C=C\CCCCCCCC(=O)NCC(=O)O` was tested, and the largest response in the series, negative = inhibition was 8.62% (inactive). With `COCCN1CCn2c(nc3cc(NS(C)(=O)=O)ccc32)C1` the largest response in the series, negative = inhibition was 11.6% (inactive). For `CC(=O)Nc1ccc(S(=O)(=O)NC2Cc3ccccc3C2)cc1`, the largest response in the series, negative = inhibition was 10.7% (inactive). For `CC(C)(C)NC(=O)COc1ccc(CNc2ccc3[nH]c(=O)[nH]c3c2)cc1`, the Potency was 56.2 µM (active). In the case of `CCCC(=O)N(CCN1CCOCC1)c1nc2ccc(OCC)cc2s1`, the largest response in the series, negative = inhibition is reported as 4.61% (inactive). With `Cc1cc(SCc2c(F)cccc2Cl)nc(=O)[nH]1` the largest response in the series, negative = inhibition was 1.28% (inactive). With `CCOc1cccc(/C=N/N2C(=O)CSC2=S)c1O` the Potency was 10 µM (active). In the case of `Cc1ccc(CNC(=O)CCC(=O)N2CC(C)Sc3ccccc32)cc1` (stereo not given), the largest response in the series, negative = inhibition is reported as 23.4% (inactive). With `CCN(CC)CCN1C(=O)C(=O)/C(=C(/O)c2ccccc2)C1c1ccccc1F` (stereo not given) the largest response in the series, negative = inhibition was 4.16% (inactive). For `COc1cc(Cl)ccc1OCc1cc(C(=O)N(C)CCc2c(C)n[nH]c2C)no1`, the largest response in the series, negative = inhibition was 11.4% (inactive). In the case of `Cc1nnnn1/C(=C\c1ccccc1)C(=O)OCC(=O)N1CC2(C)CC1CC(C)(C)C2` (stereo not given), the Potency is reported as 50.1 µM (active). For `Cc1nc2c(c(=O)n1Cc1ccco1)c1nc3ccccc3nc1n2Cc1ccccc1`, the Potency was 8.91 µM (active). With `CCn1c(CC(=O)Nc2ccccc2C)nnc1SCC(=O)NC1=NCCS1` the largest response in the series, negative = inhibition was 7.23% (inactive). For `Cn1c(=O)n(Cc2ccco2)c(=N)c2c3c(sc21)CCCC3`, the largest response in the series, negative = inhibition was -9.41% (inactive). With `O=C(NNS(=O)(=O)c1ccc([N+](=O)[O-])cc1)C1CCCCC1` the largest response in the series, negative = inhibition was 5.3% (inactive). `CCOC(=O)c1cc(Sc2ccccc2N)cc(C(=O)OCC)n1` was tested, and the largest response in the series, negative = inhibition was 2.06% (inactive). In the case of `COCCn1nnnc1C(c1cc2ccc(OC)cc2[nH]c1=O)N1CCc2ccccc2C1` (stereo not given), the Potency is reported as 12.6 µM (active). For `COc1cc(OC)cc(-c2nc3nc(C)c(CCC(=O)NCc4ccco4)c(C)n3n2)c1`, the largest response in the series, negative = inhibition was 8.97% (inactive). With `O=S(=O)(Nc1ccccc1)c1ccc(NS(=O)(=O)c2cccs2)cc1` the largest response in the series, negative = inhibition was 16.9% (inactive). With `Cc1nc(COc2cc3oc(=O)cc(C)c3cc2Cl)cs1` the largest response in the series, negative = inhibition was -11.1% (inactive). With `COc1cc(NC(=O)NCC2CCN(Cc3ccc(C)cc3)CC2)cc(OC)c1OC` the largest response in the series, negative = inhibition was 4.55% (inactive). With `CCN(CC)CCN(C(=O)c1ccc(S(=O)(=O)N2CCOCC2)cc1)c1nc2cc3c(cc2s1)OCCO3` the largest response in the series, negative = inhibition was 7.56% (inactive). `Cc1ccc(C(=O)OCC(=O)NC(=O)Cc2ccccc2)c(O)c1` was tested, and the largest response in the series, negative = inhibition was 15.9% (inactive). For `O=S(=O)(NC1CCCC1)c1ccc(-n2cnnn2)cc1`, the largest response in the series, negative = inhibition was 25.6% (inactive). With `Cn1cnc2c1c(=O)n(Cc1ccccc1C#N)c(=O)n2C` the largest response in the series, negative = inhibition was 4.28% (inactive). With `CC(C)N(C(=O)c1ccc(-c2ccccc2F)cc1)C(C)C` the largest response in the series, negative = inhibition was -2.72% (inactive). In the case of `COc1ccc(C)cc1NC(=O)CNCc1cccs1`, the largest response in the series, negative = inhibition is reported as -7.78% (inactive). For `CCN(CC)S(=O)(=O)c1cc([N+](=O)[O-])ccc1N=Nc1c(O)n(C)c2ccccc12`, the largest response in the series, negative = inhibition was 22.9% (inactive). With `CCCOC1CCCN(C(=O)c2cc(COc3cncc(Cl)c3)on2)C1` (stereo not given) the largest response in the series, negative = inhibition was -1.29% (inactive). `COC(=O)C1=C(C)N(C)C(=O)NC1c1ccc([N+](=O)[O-])o1` (stereo not given) was tested, and the largest response in the series, negative = inhibition was 23.4% (inactive). In the case of `CC(CC(=O)N1CCN(c2ccccc2)CC1)S(=O)(=O)c1ccc2c(c1)NC(=O)CS2` (stereo not given), the largest response in the series, negative = inhibition is reported as 13.4% (inactive). In the case of `C#CC(C)(C)NC(=O)c1cnc(-c2ccccc2)nc1-c1ccccc1`, the largest response in the series, negative = inhibition is reported as 8.13% (inactive). With `O=C(CC1SC(=Nc2ccccc2)N(Cc2ccccn2)C1=O)Nc1cccc(Cl)c1` (stereo not given) the Potency was 44.7 µM (active). For `O=C(CNC(=O)c1ccccc1)Oc1ccc([N+](=O)[O-])cc1`, the largest response in the series, negative = inhibition was 7.55% (inactive). `NC(=O)c1c(NC(=O)CSc2nnc(-c3ccco3)n2N)sc2c1CCCC2` was tested, and the Potency was 5.62 µM (active). In the case of `Cc1c(C(=O)NCCN(C)C)oc2ccc(S(=O)(=O)N3CCCC3)cc12`, the largest response in the series, negative = inhibition is reported as 18.9% (inactive). `O=C(N/N=C/c1cccc(OC(=O)c2ccc([N+](=O)[O-])cc2)c1)c1cccnc1` was tested, and the largest response in the series, negative = inhibition was 10% (inactive). With `COc1ccccc1N1CCN(CC(=O)NC(=O)NCc2ccco2)CC1` the largest response in the series, negative = inhibition was 7.58% (inactive). `CCCCOc1ccc(-c2ncc(C(=O)OCC)c(N)n2)cc1` was tested, and the largest response in the series, negative = inhibition was 3.34% (inactive). `CC(NC(=O)c1ccco1)c1ccc2c(c1)OCO2` (stereo not given) was tested, and the largest response in the series, negative = inhibition was 11.2% (inactive). For `Cc1ccccc1NC(=O)CCOc1ccccc1`, the largest response in the series, negative = inhibition was 2% (inactive). In the case of `Cc1cccc(N2C(=O)CC(SC(N)=Nc3ccccc3)C2=O)c1` (stereo not given), the largest response in the series, negative = inhibition is reported as 10.8% (inactive). In the case of `COc1cccc(C2CC(c3cccs3)=NN2C(=O)CSC2=NCCS2)c1OC` (stereo not given), the largest response in the series, negative = inhibition is reported as -16% (inactive). With `O=C(NCC(=O)N1CCN(c2ccccc2O)CC1)c1ccc2ccccc2c1` the largest response in the series, negative = inhibition was 2.02% (inactive). With `O=C(O)CCCC(=O)N1N=C(c2ccco2)CC1c1ccco1` (stereo not given) the largest response in the series, negative = inhibition was 5.11% (inactive). `O=C(c1cc(COc2cccc(C(F)(F)F)c2)on1)N1CCSCC1` was tested, and the largest response in the series, negative = inhibition was -6.37% (inactive). For `Fc1cc(F)c2nc(Nc3nc4c(F)cccc4s3)sc2c1`, the largest response in the series, negative = inhibition was -0.873% (inactive). With `CCN(CC)CCN1C(=O)C(=O)/C(=C(/O)c2ccc(OC)c(OC)c2)C1c1ccccn1` (stereo not given) the Potency was 56.2 µM (active). With `CSCCC(NS(=O)(=O)c1ccc(C)cc1)C(=O)NCCc1c[nH]c2ccccc12` (stereo not given) the largest response in the series, negative = inhibition was 6.95% (inactive). In the case of `CCOC(=O)C1(CCOc2ccccc2)CCN(Cc2ccc(C#CCCO)cc2)CC1`, the largest response in the series, negative = inhibition is reported as 10.5% (inactive). With `CN(Cc1ccccc1)C(=O)C1CCCN(c2ncnc3c2nc2n3CCCCC2)C1` (stereo not given) the largest response in the series, negative = inhibition was -5.59% (inactive). `Cc1cc(C(=O)N/N=C/c2ccc(N3CCOCC3)cc2)c(C)o1` was tested, and the largest response in the series, negative = inhibition was 16% (inactive). `COCCCNCCOCCOc1ccc(Cl)cc1Br` was tested, and the largest response in the series, negative = inhibition was 1.66% (inactive). For `COc1ccc(CNC(=O)C2CCN(C(=O)c3ccccc3)CC2)cc1`, the largest response in the series, negative = inhibition was 8.47% (inactive). For `CCOC(=O)c1ccc(-c2ccc(C(=O)Nc3cccnc3)o2)cc1`, the Potency was 44.7 µM (active). With `O=c1[nH]c(=O)c2nc3ccccc3nc2[nH]1` the largest response in the series, negative = inhibition was 8.31% (inactive). For `CC(=O)c1c(C)[nH]c(=S)c(C#N)c1-c1ccc(F)cc1`, the Potency was 44.7 µM (active). With `CCOc1ccc(N(CC(=O)Nc2cccc(OC)c2)S(C)(=O)=O)cc1` the largest response in the series, negative = inhibition was 21.6% (inactive). `CN(C)CCN(Cc1ccccc1)S(=O)(=O)c1csc(C(N)=O)c1` was tested, and the largest response in the series, negative = inhibition was 4.81% (inactive).
